Measurements as given in PubChem BioAssay (EPA / NIEHS).
Records with an inconclusive call do not appear. Activity calls are given as the source filed them. How the source made its calls: active means hit-call score of the fitted dose curve at least 0.9, where 1 is the maximum; inconclusive means response in the unintended direction; inactive means score below 0.9.

Experiments:
[1] = biological target: Cellular tumor antigen p53 (Homo sapiens) (UniProt P04637); experiment: TOX21_p53_BLA_p2_ratio: Tox21 HCT-116 p53 Agonism Beta-lactamase Assay, Ratio, Phase 2 (AID 2283592)
Chain of Cellular tumor antigen p53 (Homo sapiens) (P04637 whole entry, looked up): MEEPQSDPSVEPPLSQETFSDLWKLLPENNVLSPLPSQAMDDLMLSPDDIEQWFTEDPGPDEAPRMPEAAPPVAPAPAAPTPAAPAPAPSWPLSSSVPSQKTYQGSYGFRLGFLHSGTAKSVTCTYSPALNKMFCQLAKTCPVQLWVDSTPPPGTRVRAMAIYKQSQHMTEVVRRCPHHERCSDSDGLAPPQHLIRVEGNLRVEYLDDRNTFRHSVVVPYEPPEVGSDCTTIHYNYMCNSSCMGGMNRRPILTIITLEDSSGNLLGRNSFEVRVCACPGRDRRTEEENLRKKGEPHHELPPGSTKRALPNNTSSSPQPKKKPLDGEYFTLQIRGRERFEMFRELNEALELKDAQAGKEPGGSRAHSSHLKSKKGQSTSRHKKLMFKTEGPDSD
How it was run: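 In this cell-based reporter format, HCT116 cells were dosed with chemicals delivered from DMSO by 217-fold dilution and incubated 16 h at 37C. Emission at 460 and 530 nm after 2 h CCF4-AM loading provided the ratio, fitted upward versus DMSO.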

[2] = TOX21_p53_BLA_p3_viability: Viability Assessment in the Tox21 HCT-116 p53 Agonism Beta-lactamase Assay, Phase 3 (AID 2283593);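 further: cells exposed to compound for 16 h before reading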
How it was run: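 HCT116 cells, 4000/well, dosed 5 h after plating by pin transfer (217-fold dilution from DMSO stock) and incubated 16 h at 37C, 5% CO2. Viability read as ATP luminescence with CellTiter-Glo after 30 min at room temperature.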

[3] = biological target: Cellular tumor antigen p53 (Homo sapiens) (UniProt P04637); experiment: TOX21_p53_BLA_p3_ratio: Tox21 HCT-116 p53 Agonism Beta-lactamase Assay, Ratio, Phase 3 (AID 2283596)
How it was run: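 HCT116 p53-bla cells (4000/well) given compound in DMSO (217-fold dilution) after 5 h, incubated 16 h at 37C. CCF4-AM substrate 2 h at room temperature; 460/530 nm emission ratio, gain fitted against DMSO.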

[4] = biological target: Cellular tumor antigen p53 (Homo sapiens) (UniProt P04637); experiment: TOX21_p53_BLA_p5_ratio: Tox21 HCT-116 p53 Agonism Beta-lactamase Assay, Ratio, Phase 5 (AID 2283599)
How it was run: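 HCT-116 p53-bla cells (4000/well) plated 5 h, dosed with compound (217-fold DMSO dilution) for 16 h at 37 C; CCF4-AM substrate 2 h at room temperature. Activity is the 460/530 nm emission ratio (405 nm excitation), fitted in gain-of-signal direction versus DMSO.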

[5] = TOX21_p53_BLA_p4_viability: Viability Assessment in the Tox21 HCT-116 p53 Agonism Beta-lactamase Assay, Phase 4 (AID 2283597);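 further: hits lower the luminescence signal meaning cytotoxicity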
How it was run: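 We seeded HCT116 p53 reporter cells at 4000/well and waited 5 h. We then added compounds in DMSO at a 217-fold dilution and incubated for 16 h. Viability was read as CellTiter-Glo luminescence after 30 min at RT.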

[6] = TOX21_p53_BLA_p5_viability: Viability Assessment in the Tox21 HCT-116 p53 Agonism Beta-lactamase Assay, Phase 5 (AID 2283600)
How it was run: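 Compounds, pinned from DMSO at 217-fold dilution, were left on the cells for 16 h. The viability endpoint was ATP content measured by CellTiter-Glo luminescence, where falling signal reflects cytotoxicity.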

[7] = biological target: Cellular tumor antigen p53 (Homo sapiens) (UniProt P04637); experiment: TOX21_p53_BLA_p4_ratio: Tox21 HCT-116 p53 Agonism Beta-lactamase Assay, Ratio, Phase 4 (AID 2283601)
How it was run: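 HCT-116 p53 beta-lactamase reporter cells (4000/well) preincubated 5 h, then compound (217-fold dilution of DMSO stock) for 16 h at 37C. CCF4-AM substrate added 2 h at room temperature; 460/530 nm emission ratio fitted upward versus DMSO.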

Row | SMILES | outcome [1] | outcome [2] | outcome [3] | outcome [4] | outcome [5] | outcome [6] | outcome [7] | AC50 [1]
1 | CC(=O)CC(=O)Nc1ccc2[nH]c(=O)[nH]c2c1 | inactive | inactive | inactive | inactive |  |  |  | 
2 | CC(=O)NC(Cc1ccccc1)C(=O)O (stereo not given) | inactive | inactive | inactive |  | inactive | inactive | inactive | 
3 | CS(=O)(=O)Nc1cc2occ(NC=O)c(=O)c2cc1Oc1ccccc1 | inactive | inactive | inactive |  | inactive | inactive |  | 
4 | CO[C@@H]1[C@@H](OC)[C@H](C)[C@@](O)(CC(=O)O)O[C@H]1[C@H](C)[C@H]1O[C@@]2(CC[C@@](C)([C@H]3CC[C@@](C)([C@@H]4O[C@@H]([C@H]5O[C@](C)(O)[C@H](C)C[C@@H]5C)C[C@@H]4OC4C[C@H](OC)[C@@H](OC)[C@H](C)O4)O3)O2)C[C@H](O)[C@H]1C (stereo not given in full) |  | inactive | inactive |  | inactive |  | inactive | 8.98 µM (active)
5 | CC(=O)Oc1c(C)cc(OCC(O)CNC(C)C)c(C)c1C (stereo not given) | inactive | inactive | inactive |  | inactive |  | inactive | 
6 | CCCCC(CC)CN (stereo not given) | inactive | inactive | inactive |  | inactive |  | inactive | 
7 | COC(=O)CCc1ccc(OCC(O)CNC(C)C)cc1 (stereo not given) | inactive | inactive | inactive |  | inactive | inactive |  | 
8 | CCSC(=O)N(CC)CC | inactive | inactive | inactive | inactive |  |  |  | 
9 | CCCCCCCCS | inactive | inactive | inactive | inactive | inactive |  | inactive | 
10 | NCCCC[C@H](N[C@@H](CCc1ccccc1)C(=O)O)C(=O)N1CCC[C@H]1C(=O)O | inactive | inactive | inactive |  | inactive | inactive | inactive | 
11 | COCC(C)OC(C)=O (stereo not given) | inactive | inactive | inactive | inactive |  | inactive |  | 
12 | O=C(Nc1ccc(/C=C/c2ccc(NC(=O)c3cc(S(=O)(=O)O)c4cccnc4c3O)cc2S(=O)(=O)O)c(S(=O)(=O)O)c1)c1cc(S(=O)(=O)O)c2cccnc2c1O | inactive | inactive | inactive | inactive |  | inactive | inactive | 
13 | N[C@H](CO)C(=O)O | inactive | inactive | inactive | inactive |  | inactive | inactive | 
14 | CCOC(=O)c1ccccc1O | inactive | inactive | inactive | inactive |  | inactive |  | 
15 | CCCCN(CCCC)CCCOC(=O)c1ccc(N)cc1 | inactive | inactive | inactive | inactive |  | inactive | inactive | 
16 | Cc1cccc(C)c1NC(=O)CC12CCCN1CCC2 | inactive | inactive | inactive | inactive |  | inactive | inactive | 

Row | SMILES | outcome [1] | outcome [2] | outcome [3] | outcome [4] | outcome [5] | outcome [6] | outcome [7] | AC50 [1]
17 | O=C(O)/C=C/c1ccc(Cn2ccnc2)cc1 | inactive | inactive | inactive | inactive |  | inactive | inactive | 
18 | O=C(O)C(=O)Cc1c[nH]c2ccccc12 | inactive | inactive | inactive | inactive |  | inactive | inactive | 
19 | CCn1nc(C(=O)O)c(=O)c2cc3c(cc21)OCO3 | inactive | inactive | inactive | inactive |  | inactive | inactive | 
20 | O=C(O)Cc1nn(Cc2ccc(Br)cc2F)c(=O)c2ccccc12 | inactive | inactive | inactive | inactive |  | inactive | inactive | 
21 | O=C(NCN1CCOCC1)c1cnccn1 | inactive | inactive | inactive | inactive |  | inactive | inactive | 
22 | Nc1ncnc2c1ncn2[C@@H]1O[C@H](CO)[C@@H](O)[C@H]1O | inactive | inactive | inactive | inactive |  | inactive | inactive | 
23 | C[C@]12CCC(=O)C=C1CC[C@@H]1[C@@H]2[C@@H](O)C[C@@]2(C)[C@H]1CC[C@]2(O)C(=O)COP(=O)(O)O | inactive | inactive | inactive | inactive |  | inactive | inactive | 
24 | O=C(O)c1ccncc1 | inactive | inactive | inactive | inactive |  | inactive | inactive | 
25 | N#Cc1c(F)cccc1F | inactive | inactive | inactive | inactive |  | inactive | inactive | 
26 | C/C=C(\C)C=O | inactive | inactive | inactive | inactive |  | inactive | inactive | 
27 | Cn1nnc2c(C(N)=O)ncn2c1=O | inactive | inactive | inactive | inactive |  | inactive | inactive | 
28 | CC(S)C(C)S (stereo not given) | inactive | inactive | inactive | inactive |  | inactive | inactive | 
29 | C=CC1CO1 (stereo not given) | inactive | inactive | inactive | inactive |  | inactive | inactive | 
30 | CCCCCCCCOCCC#N | inactive | inactive | inactive | inactive |  | inactive | inactive | 
31 | c1ccc(CSCc2ccccc2)cc1 | inactive | inactive | inactive | inactive |  | inactive | inactive | 
